Results on 69 sequences are retold here after PubChem BioAssay AID1508600 (Functional Genomics Laboratory (NCATS/FGL), 2020).

Screen size: about 53,000 sequences; about 3,700 (7%) were called active.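 The calls were made as follows: active = gene knockdowns whose robust z-score for IL-1 alpha signal is at least 2 or at most -2, so actives lie on both sides; inactive = the rest.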 The full list was thinned out, with actives kept by preference.

This assay in a line: Components of the Cytosolic LPS Sensing Pathway: Gene Identification via Genome-wide siRNA Screen.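 Also: robust z of the log signal after scaling to non-targeting control siRNA wells of the plate.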 As to conditions: RAW264.7 macrophages, IL-1a HTRF, actives lie on both sides, screened at 100 nM (by protocol), cells primed 5 h with Pam3CSK4 first. A digest of the protocol:
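Supernatant IL-1a by HTRF from RAW264.7 cells primed with Pam3CSK4 (5 hours) and transfected with LipidA (24 hour) after 48h siRNA knockdown at 100 nM; cell viability checked with CellTiter-Glo.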
(In general: In TR-FRET formats the signal depends on donor and acceptor labels being close together.)
As to CGAGAAUAUGUGAGAGCUUTT against Dcaf13, the z-score was -0.793 (inactive).
The same measure for GGUGAAAAGUCCUGCCAAGTT against Nefh: 0.408 (inactive); for GGGCAAUGAUUUCGCCUUCTT against Ninj1: 0.337 (inactive); for GGGUUCACGAAAGAGUAAATT against Clcn5: -1.21 (inactive).
The same measure for GGCUGGAGAUCUCUCAAAGTT against Nkain2: 1.64 (inactive); for GGUCAAGGUAGGCAAUGAATT against Stau2: -2.32 (active).
Next, CCAGAUAAUAAUUUGGAUGTT against Dhx9: 0.0852 (inactive); GGUCAUUAGUUAUUCCUACTT against Olfr600: -1.33 (inactive).
As to GUUCUAUGGUAGACAUUAUTT against Gm5414, the z-score was -2.35 (active).
On to GGUGCUCUCAGGAAAGUUGTT against Olfr1157, for which the z-score was 0.82 (inactive).
Consider GGUGACCUACAAGAUUUGUTT against Csdc2, for which the z-score is -0.801 (inactive).
Next, GGGUGCUGAACAGUCACAATT against Rab12: 0.717 (inactive); GGACAUCCUCUUACAGUGGTT against Zg16: 0.333 (inactive); GGAGGAACAAUCAUCUAUATT against Ripk2: 1.1 (inactive).
Next, GGCAAAGAAGGAGAAAGUATT against Cd209c: -2.06 (active).
The same measure for CGACAUGUCAAAACUCACGTT against Zfp791: 1.22 (inactive); for GGUGAACCUGGAAGAACUATT against Manea: 1.64 (inactive); for GGCAAGUCUUUAAAAGUCCTT against Xrcc2: -1.48 (inactive).
As to CGCAUAAUGGAUGAGAGGATT against Mef2a, the z-score is 0.871 (inactive).
The same measure for GGCAUCUUGGAGGAUUUGCTT against Cyrib: 0.719 (inactive).
Next, GGUUACGAAAAGCUGCCUUTT against Ints14: -0.125 (inactive).
With GCAACACAAACACUGGCUATT against D930020B18Rik, the z-score is -1.57 (inactive).
The same measure for CGACCUACUCUACAGCAAATT against Brinp3: 2.6 (active); for GGAUCCUUACAAUAACAUUTT against Mmut: 2.04 (active); for GGGACUUGGAUCGAAUGGATT against Apeh: 0.326 (inactive).
Next, GGCAAUACUGGAAGGGUGUTT against Eps15: -1.03 (inactive).
The same measure for GGUUUUGAGCAAAAUUCUATT against Nrd1: 0.985 (inactive); for GCGUGGAGUCUUCAGUCAUTT against Vhl: -0.101 (inactive); for GCCAAUUUGAAGGUUUUCATT against Tlr8: 1.58 (inactive).
With CGGUAUAGUAGAUACUUAATT against Picalm, the z-score was 2.01 (active).
Next, GGAUGUAUAGGUUCAGCUGTT against Dph2: 0.41 (inactive).
The same measure for GGCAUCUCCUCGAAUUUAUTT against Theg: -0.737 (inactive); for GGAGAGACCAGAAUGGUAUTT against Fbxw21: -1.12 (inactive); for AUGUAUUGAGUCAGGCAUCTT against Olfr243: 2.32 (active).
The same measure for GGUUUUUGAUAAUUGCCAUTT against Gcsh: -1.98 (inactive); for GGCAACUGUGUUCUCACGATT against Ddx58: -1.22 (inactive).
Regarding GGCAGAUCUAUUUAUGGUATT against Ccer1, the z-score was 0.229 (inactive).
Next, GGCACAGACUAAGGUAUAGTT against Adra2c: -1.51 (inactive); GGGACGUGUUAAAAAGGGCTT against Cldn5: 0.0829 (inactive); GCUGGUGUCUUAUGGCCUATT against 9130008F23Rik: -2.02 (active).
Next, GGACUCCUCCCAAGACGAATT against Avil: -0.118 (inactive); GGGAAGCAACAUGAUUAAATT against Kat7: 0.669 (inactive); GGGAAACUCUGCAUGAGUATT against Tenm1: -0.137 (inactive).
The same measure for CCUACGAGUUUUGCAUUUATT against Slc25a51: -2.46 (active); for GCCUGUCUCCUCAAUGCUUTT against Gm9903: -0.319 (inactive); for CCCUAUACAGCGUACCCAATT against Eya2: -0.754 (inactive).
For the sequence GGGAAUCAUUAAAUAGGAUTT against Arhgap26, the z-score is -0.163 (inactive).
GCUUUGAUGUCGAUGGGCUTT against Arg1: the z-score was -2.01 (active).
The same measure for GGUUCAUGUCAUCUUUAACTT against Calr: -1.21 (inactive); for CCCAGAAGACCCGAACUUUTT against E130006D01Rik: 0.378 (inactive); for CCGGUUGUUUUGAGUGUUGTT against Rad9b: 1.09 (inactive).
Next, GGAGAAUCAUGUGAGCCUGTT against Tph1: -0.0851 (inactive); CCACUAAGUCCCAUGCUAGTT against Glycam1: 0.188 (inactive).
As to GGGUCAAUCAUGAAUGUUUTT against Pak4, the z-score is -1.02 (inactive).
The same measure for GGCAUUGCUGACUACAAACTT against Tcn2: 2.15 (active); for CCAAAUCUCUCAAUUUAGGTT against Taf9b: 0.265 (inactive); for GGAUUUAGGCUACUUUUUCTT against Art4: -0.387 (inactive).
Consider CGCACUUACCGUGUCCUAUTT against Homer3, for which the z-score was 0.0495 (inactive).
For the sequence GGUCUUGUGGUGGUACUACTT against Elovl2, the z-score was 1.77 (inactive).
Next, CGGUCAUGUCUACAUGUGCTT against Cfp: -0.0864 (inactive); GGGAAAGCAUCGUAGACUCTT against Eid2: 0.0738 (inactive).
Next, CCCAGGUCCUACCUUCUUUTT against Ppcdc: -2.1 (active); GGGAUGAGUACAAGAAAAATT against Nsun3: -0.927 (inactive).
The same measure for GGGUUGCCACAUGUUAUAUTT against Smad2: -0.0821 (inactive); for GGAGAGCAAAUUAAGUUCATT against Erc1: 1.01 (inactive); for GGAGAUCGACCUGUCUAUGTT against Cep164: 0.988 (inactive).
Turning to GCCCAAGAAUGUGCCUUAUTT against Olfr1278, the z-score was -0.578 (inactive).
The same measure for GGCUCUGGAUGAAGAACUUTT against Gfpt2: 4.13 (active).
Next, CCCUAAUAAAUUCCAAAUCTT against H2-Ke6: 1.81 (inactive).
